The values below come from PubChem BioAssay.

Assay [1] deals with Wnt5a (protein binding on small-molecule microarray). The assay can be described thus: Wnt5a binders on small-molecule microarray, primary screen, biophysical, 635/667 nm fluorescence (AID 1142).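 Note: fluorescence read at 667 nm with signal to noise per printed feature.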 The settings on record: 635 nm fluorescence, higher = more signal.
Assay [2] in a line: cell viability in Huh7 cells, primary screen, cytotoxicity control for HCV replication inhibitor project, CellTiter-Glo luminescence, basal, 48 h (AID 1143).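 Note: Huh7 hepatoma cells carrying a hepatitis C replication reporter with no stimulus; test concentration not given here.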 The settings on record: Huh7 HCV replicon, higher = more signal, called active from +8 up or from −8 down. A general note: In ATP-based viability assays light output follows the ATP content of the culture.
A short description of assay [3]: P. aeruginosa biofilm formation inhibitors, primary screen, PAO1 strain, BacTiter-Glo luminescence, LB-PBS (AID 1144). The settings on record: 12 h, higher = more signal.
Assay [4] can be described thus: CREB reporter modulators without forskolin, primary screen, cell-based, PC12, CRE-LacZ reporter, unstimulated (AID 1145). The settings on record: no forskolin, luminescence, 4.5 h, higher = more signal, called active from +8 up or from −8 down.
Assay [5] in a line: CREB reporter modulators under forskolin, primary screen, cell-based, PC12, CRE-LacZ reporter, forskolin-stimulated (AID 1146).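 Note: PC12 cells with 6xCRE LacZ reporter stimulated by forskolin 10 µM; beta-galactosidase reporter signal reflecting CREB driven transcription.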 The settings on record: luminescence, 4.5 h, higher = more signal, called active from +8 up or from −8 down.
The target of assay [6] is Streptavidin (Streptomyces avidinii) (UniProt P22629). Put plainly: streptavidin binders on small-molecule microarray, primary screen, artefact control for SMM compound annotation, biophysical, 635/667 nm fluorescence (AID 1147).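 Note: signal reflects streptavidin binding to arrayed compounds as a control protein.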 The settings on record: streptavidin binding, higher = more signal.
The nature of assay [7]: small-molecule binders of probe aInhba, primary screen, biochemical, small-molecule microarray, 635/667 nm fluorescence (AID 1148).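 Note: score merges 667nm spot fluorescence with signal-to-noise for antibody binding to printed compounds.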 The settings on record: higher = more signal.
In assay [8] the target is Torsin-1A (Homo sapiens) (UniProt O14656). The assay can be described thus: torsin A binders from cell lysate, primary screen, small-molecule microarray, wild-type, 635/667 nm (AID 1149). The settings on record: COS7 hTOR1A-WT lysate, 635 nm fluorescence, higher = more signal.
For assay [9] the target is unchanged. Put plainly: small-molecule binders of mutant TOR1A in lysate, primary screen, cell lysate, small-molecule microarray, COS7 lysate, 635/667 nm fluorescence (AID 1150).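 Note: score pools 667 nm emission and signal to noise measuring lysate protein binding.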 The settings on record: COS7 hTOR1A mutant lysate, 635 nm fluorescence, higher = more signal.
The test system of assay [10] is Sonic hedgehog protein (Shh). The assay can be described thus: small-molecule binders of Shh protein, primary screen, biochemical, small-molecule microarray, 635/667 nm fluorescence (AID 1151).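 Note: Shh protein binding to compounds spotted on small-molecule microarray slides; score combines spot fluorescence intensity with signal-to-noise across triplicate slides.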 The settings on record: small-molecule microarray binding, 635 nm fluorescence; higher = more signal.
The nature of assay [11]: E. coli DRC41 culture turbidity changes, primary screen, E. coli filamentation inducer project, strain DRC41, OD650, 48 h (AID 1152).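 Note: E. coli MC1000 strain DRC41 lacking acrAB efflux pump and sulA.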 The settings on record: E. coli DRC41 (acrAB sulA), higher = more signal, called active from +8 up or from −8 down.
Assay [12] is described as follows: small-molecule binders of probe aLefty1, primary screen, biochemical, small-molecule microarray, 635/667 nm fluorescence (AID 1153).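 Note: score merges spot fluorescence with signal-to-noise ratio from the scanned slide images.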 The settings on record: higher = more signal.
Assay [13] in a line: PSAC antagonists in infected red cells, primary screen, cell-based, P. falciparum Indochina, OD700, 1 h (AID 1154). The settings on record: P. falciparum Indochina infected RBC osmotic lysis, higher = more signal, called active from +8 up or from −8 down.
Assay [14] is described as follows: PSAC antagonists in infected red cells, primary screen, cell-based, P. falciparum Indochina, OD700, 2 h (AID 1155).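 Note: lysis reports solute entry through the parasite surface anion channel PSAC; channel blockers reduce lysis of infected cells.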 The settings on record: P. falciparum Indochina infected erythrocytes, osmotic lysis OD700; higher = more signal, called active from +8 up or from −8 down.
Assay [15] in a line: osmotic lysis modulators in infected erythrocytes, primary screen, PSAC antagonist project, cell-based, P. falciparum Indochina, OD700, 3 h (AID 1156). The settings on record: higher = more signal, called active from +8 up or from −8 down.
Assay [16] can be described thus: PSAC antagonists in infected red cells, primary screen, cell-based, P. falciparum Indochina, OD700, 18 h (AID 1157). The settings on record: P. falciparum Indochina infected erythrocytes, osmotic lysis OD700, 18 h; higher = more signal, called active from +8 up or from −8 down.
Assay [17] can be described thus: modulators of S6 phosphorylation in cells, primary screen, cell-based, A549, cytoblot, luminescence, serum-stimulated (AID 1158).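 Note: serum-stimulated A549 lung adenocarcinoma cells; signal is phosphorylated S6 detected by cytoblot immunostaining with HRP secondary.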 The settings on record: A549 phospho-S6 cytoblot, 5 h, higher = more signal.
Assay [18] addresses NADPH oxidase 2 (Homo sapiens) (UniProt P04839). Put plainly: NOX2-dependent H2O2 signal modulators, primary screen, NOX inhibitor project, cell-based, HEK293-NOX2, PMA-stimulated, Amplex Red fluorescence (AID 1159). Note: test concentration not given here. The settings on record: 45 min, higher = more signal, called active from +8 up or from −8 down.
The target in assay [19] is NADPH oxidase 4 (Homo sapiens) (UniProt Q9NPH5). Put plainly: NOX4-dependent H2O2 signal modulators, primary screen, NOX inhibitor project, cell-based, HEK293-NOX4, tetracycline-induced, Amplex Red fluorescence (AID 1160). The settings on record: 45 min, higher = more signal, called active from +8 up or from −8 down.
For assay [20], the target named is NADPH oxidase 5 (Homo sapiens) (UniProt Q96PH1). Put plainly: NOX5-dependent H2O2 signal modulators, primary screen, NOX inhibitor project, cell-based, HEK293-NOX5, Amplex Red fluorescence (AID 1161). The settings on record: HEK293-NOX5, ionomycin, 45 min, higher = more signal.

Activity calls are given as the source filed them. Unless noted, the rule behind the calls is not given here.

Chain of NADPH oxidase 4 (Homo sapiens) (Q9NPH5 whole entry, looked up): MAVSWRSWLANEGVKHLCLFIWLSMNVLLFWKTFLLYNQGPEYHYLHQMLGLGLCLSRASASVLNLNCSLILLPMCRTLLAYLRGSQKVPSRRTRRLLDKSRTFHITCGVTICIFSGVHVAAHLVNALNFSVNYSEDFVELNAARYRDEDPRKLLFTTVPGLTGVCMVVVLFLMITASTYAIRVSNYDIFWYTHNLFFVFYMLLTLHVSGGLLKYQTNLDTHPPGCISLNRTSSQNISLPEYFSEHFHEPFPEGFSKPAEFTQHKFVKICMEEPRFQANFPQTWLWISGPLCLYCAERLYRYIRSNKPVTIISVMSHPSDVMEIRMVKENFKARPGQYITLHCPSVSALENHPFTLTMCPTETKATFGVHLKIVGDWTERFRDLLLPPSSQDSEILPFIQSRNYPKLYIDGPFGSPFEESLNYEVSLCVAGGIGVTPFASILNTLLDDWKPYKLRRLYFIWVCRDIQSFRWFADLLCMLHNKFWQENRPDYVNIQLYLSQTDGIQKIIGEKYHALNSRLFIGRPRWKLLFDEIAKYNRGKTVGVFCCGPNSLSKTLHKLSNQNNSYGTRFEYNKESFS
Chain of Torsin-1A (Homo sapiens) (O14656 whole entry, looked up): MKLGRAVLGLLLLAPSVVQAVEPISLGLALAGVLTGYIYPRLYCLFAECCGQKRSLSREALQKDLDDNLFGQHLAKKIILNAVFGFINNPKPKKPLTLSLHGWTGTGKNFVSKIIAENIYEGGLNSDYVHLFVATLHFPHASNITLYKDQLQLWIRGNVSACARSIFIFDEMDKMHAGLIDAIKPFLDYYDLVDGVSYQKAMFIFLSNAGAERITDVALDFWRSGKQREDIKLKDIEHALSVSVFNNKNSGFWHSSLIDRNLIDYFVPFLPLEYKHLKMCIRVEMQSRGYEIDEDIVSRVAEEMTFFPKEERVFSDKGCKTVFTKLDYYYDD
Chain of NADPH oxidase 2 (Homo sapiens) (P04839 whole entry, looked up): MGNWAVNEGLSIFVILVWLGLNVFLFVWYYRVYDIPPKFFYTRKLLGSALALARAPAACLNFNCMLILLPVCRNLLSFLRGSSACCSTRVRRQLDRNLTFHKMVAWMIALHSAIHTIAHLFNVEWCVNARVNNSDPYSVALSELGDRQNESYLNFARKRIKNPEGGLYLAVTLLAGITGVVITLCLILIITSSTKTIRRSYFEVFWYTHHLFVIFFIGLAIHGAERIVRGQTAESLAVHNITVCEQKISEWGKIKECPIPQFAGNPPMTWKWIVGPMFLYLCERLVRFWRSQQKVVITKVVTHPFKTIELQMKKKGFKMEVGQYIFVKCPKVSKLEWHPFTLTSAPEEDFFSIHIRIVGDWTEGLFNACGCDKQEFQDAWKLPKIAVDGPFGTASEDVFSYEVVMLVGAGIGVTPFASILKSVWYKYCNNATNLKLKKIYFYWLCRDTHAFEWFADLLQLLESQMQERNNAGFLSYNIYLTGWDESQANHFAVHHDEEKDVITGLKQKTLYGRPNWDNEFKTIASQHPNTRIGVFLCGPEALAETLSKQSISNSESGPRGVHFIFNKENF
Chain of NADPH oxidase 5 (Homo sapiens) (Q96PH1 whole entry, looked up): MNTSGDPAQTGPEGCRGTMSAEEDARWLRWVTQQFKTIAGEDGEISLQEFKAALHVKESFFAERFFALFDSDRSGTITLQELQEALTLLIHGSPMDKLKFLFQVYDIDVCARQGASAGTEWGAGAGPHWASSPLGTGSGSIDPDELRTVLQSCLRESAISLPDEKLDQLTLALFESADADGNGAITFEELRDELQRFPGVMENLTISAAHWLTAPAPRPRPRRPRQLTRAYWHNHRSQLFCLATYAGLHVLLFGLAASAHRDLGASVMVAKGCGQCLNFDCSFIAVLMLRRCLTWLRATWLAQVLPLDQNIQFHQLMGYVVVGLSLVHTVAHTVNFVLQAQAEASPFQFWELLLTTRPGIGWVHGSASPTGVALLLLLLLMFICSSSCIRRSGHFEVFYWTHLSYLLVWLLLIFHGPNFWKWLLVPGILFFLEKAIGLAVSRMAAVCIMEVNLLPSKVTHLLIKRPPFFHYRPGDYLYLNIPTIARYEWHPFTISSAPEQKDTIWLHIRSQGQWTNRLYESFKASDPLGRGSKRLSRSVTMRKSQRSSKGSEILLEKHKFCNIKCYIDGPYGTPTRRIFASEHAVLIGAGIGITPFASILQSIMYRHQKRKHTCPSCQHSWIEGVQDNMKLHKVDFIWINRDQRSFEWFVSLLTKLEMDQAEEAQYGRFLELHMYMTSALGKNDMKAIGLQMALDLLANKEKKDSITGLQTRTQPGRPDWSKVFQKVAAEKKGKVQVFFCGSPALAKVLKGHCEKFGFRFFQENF
Chain of Streptavidin (Streptomyces avidinii) (P22629 whole entry, looked up): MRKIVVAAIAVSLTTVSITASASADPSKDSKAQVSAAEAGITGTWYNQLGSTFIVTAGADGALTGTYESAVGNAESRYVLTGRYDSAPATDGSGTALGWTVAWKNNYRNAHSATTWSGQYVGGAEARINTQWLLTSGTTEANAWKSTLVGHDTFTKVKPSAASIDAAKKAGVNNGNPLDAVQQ

For `O=C(O)[C@@H]1C[C@@H]2C(=O)N3CCC[C@H]3C(=O)N2[C@@H]1c1cccc(OCCO)c1`, the composite z-score in assay [1] came out at 1.25; in assay [6], 3.76; in [7], 1.95; with Torsin-1A (Homo sapiens) [8], 2.99; in the assay with Torsin-1A (Homo sapiens) [9], 2.12; in [10] it was 2.02. In addition, the composite z-score in assay [12] turned out to be 2.57. Besides, the z-score was -0.0592 (inactive) in [2]; 1.36 (inactive) in [3]; 0.143 (inactive) in [4]; -0.382 (inactive) in [5]; 0.807 (inactive) in [11]; 2.94 (inactive) in assay [13]. In addition, the z-score in assay [14] was 0.591 (inactive); in assay [15], -1.77 (inactive); in [16] it was 0.35 (inactive); in assay [17] it was 0.132; in assay [18], 1.29 (inactive); in assay [19], 0.355 (inactive). Further, the z-score in assay [20] was determined as 1.59.

For `COC(=O)C(CC#Cc1ccc2c(c1)[C@]1(C(=O)N2)[C@H](c2ccc(OCCO)cc2)N2[C@H](c3ccccc3)[C@H](c3ccccc3)OC(=O)[C@H]2[C@@H]1C(=O)N1CCN(c2ncccn2)CC1)C(=O)OC`, the composite z-score in [1] came to 0.419; in assay [6], 0.862; in assay [7], 0.306; with Torsin-1A (Homo sapiens) [8], 0.272; with Torsin-1A (Homo sapiens) [9] it was 0.666; in assay [10] it was 1.2. In assay [12], the composite z-score came to 0.53. The z-score in assay [2] was -0.339 (inactive); in [3], -0.961 (inactive); in [4], -0.554 (inactive); in assay [5], 1.27 (inactive); in [11], -0.34 (inactive); in [13], 4.2 (inactive). In addition, the z-score is 1.62 (inactive) in [14]; 0.257 (inactive) in [15]; 0.539 (inactive) in assay [16]; -0.454 in assay [17]; 1.46 (inactive) in assay [18]; 1.05 (inactive) in [19]. The compound further yielded a z-score in [20] of 1.52.

With `C=CCNC(=O)[C@H]1[C@@H]2C(=O)O[C@@H](c3ccccc3)[C@@H](c3ccccc3)N2[C@@H](c2ccc(OCCO)cc2)[C@]12C(=O)Nc1ccc(C#CCNC(N)=O)cc12`, the composite z-score was 0.314 in [1]; 0.756 in assay [6]; 0.0857 in [7]; 0.207 with Torsin-1A (Homo sapiens) [8]; 0.125 with Torsin-1A (Homo sapiens) [9]; 1.61 in [10]. The same compound showed a composite z-score in assay [12] of 0.0809. Besides, the z-score was -0.384 (inactive) in [2]; -0.78 (inactive) in assay [3]; 0.559 (inactive) in [4]; 0.123 (inactive) in assay [5]; -0.0661 (inactive) in [11]; 2.59 (inactive) in assay [13]. Also, the z-score in assay [14] is 1.36 (inactive); in assay [15], 1.42 (inactive); in [16], 0.563 (inactive); in [17], 0.326; in assay [18], 1.91 (inactive); in [19], 0.286 (inactive). Also, the z-score in [20] is -0.621.

As to `O=C1C[C@@](C(=O)NCC(F)(F)F)(c2ccc([N+](=O)[O-])cc2)[C@@H](c2ccc(CO)cc2)N1CC12CC3CC(CC(C3)C1)C2`, the composite z-score in assay [1] turned out to be 0.988; in assay [6], 0.261; in [7], 0.216; with Torsin-1A (Homo sapiens) [8], 0.406; with Torsin-1A (Homo sapiens) [9], 0.397; in assay [10], 1.34. In assay [12], this compound displayed a composite z-score of 0.282. Also, the z-score in assay [2] is -5.79 (inactive); in assay [3] it was -0.542 (inactive); in [4], 0.324 (inactive); in assay [5], -1.01 (inactive); in assay [11], -0.0809 (inactive); in assay [13], 5.86 (inactive). The z-score is 0.525 (inactive) in assay [14]; 2.97 (inactive) in assay [15]; -0.092 (inactive) in assay [16]; 2.16 in [17]; -0.178 (inactive) in [18]; -3.52 (inactive) in assay [19]. Besides, the z-score in [20] is -5.17.
